According to the supplement of paper PMC3334620:
Over roughly 33,000 sequences, “E-score (-0.5 to 0.5)” has its median near -0.043; the highest 2% begin near 0.37. Only a selection was taken, and the highest values are over-represented in it overall.

What follows are sequences tested against T1, Upc2 (UniProt Q12151) (assay: PBM E-score (8-mer binding enrichment) (E-score (-0.5 to 0.5)); higher = stronger / more preferred TF binding). Settings: protein concentration: 200 nM; construct: GST-full length.
T1 sequence: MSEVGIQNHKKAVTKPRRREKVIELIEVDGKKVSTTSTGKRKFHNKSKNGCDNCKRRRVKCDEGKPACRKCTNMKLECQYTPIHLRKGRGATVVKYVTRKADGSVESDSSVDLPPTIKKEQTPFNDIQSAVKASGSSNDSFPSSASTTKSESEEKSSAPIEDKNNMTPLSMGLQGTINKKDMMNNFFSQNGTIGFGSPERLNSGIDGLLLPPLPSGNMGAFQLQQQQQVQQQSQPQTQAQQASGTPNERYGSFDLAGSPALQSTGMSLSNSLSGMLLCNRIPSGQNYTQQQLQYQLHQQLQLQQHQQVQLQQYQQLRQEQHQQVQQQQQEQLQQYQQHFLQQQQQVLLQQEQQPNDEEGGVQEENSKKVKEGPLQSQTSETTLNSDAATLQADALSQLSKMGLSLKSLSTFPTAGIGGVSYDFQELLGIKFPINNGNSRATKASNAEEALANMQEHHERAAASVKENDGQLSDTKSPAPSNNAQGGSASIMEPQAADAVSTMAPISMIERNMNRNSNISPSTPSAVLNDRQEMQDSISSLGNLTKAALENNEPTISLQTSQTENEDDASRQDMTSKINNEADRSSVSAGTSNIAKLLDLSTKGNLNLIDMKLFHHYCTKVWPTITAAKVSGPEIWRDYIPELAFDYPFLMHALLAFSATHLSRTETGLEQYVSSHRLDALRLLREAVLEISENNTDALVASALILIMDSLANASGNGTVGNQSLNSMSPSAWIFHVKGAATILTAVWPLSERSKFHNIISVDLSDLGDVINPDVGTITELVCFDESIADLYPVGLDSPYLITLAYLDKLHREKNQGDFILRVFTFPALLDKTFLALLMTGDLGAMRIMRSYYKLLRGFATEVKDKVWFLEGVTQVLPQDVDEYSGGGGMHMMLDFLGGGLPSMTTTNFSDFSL
Procedure, shortened: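 Yeast transcription factors carrying a GST tag, as full-length proteins or DNA-binding domains, were produced by PURExpress in vitro transcription/translation. About 100-200 nM protein was applied to universal all-10-mer Agilent arrays, double-stranded by primer extension on fresh or once-stripped slides. Bound protein was detected with fluorescent anti-GST, and scans were normalised with masliner. The Universal PBM Analysis Suite gave each ungapped eight-base word, pooled with its reverse complement, an E-score, a modified Wilcoxon-Mann-Whitney statistic.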

Row | Sequence | PBM E-score
1 | AACGAGTT | 0.399
2 | AGTACATA | -0.0422
3 | AGTACCCC | -0.00507
4 | ATACGACA | 0.477
5 | AGTCGTCA | -0.167
6 | ATGTCGTC | -0.0259
7 | CCAGGATA | 0.0403
8 | ATCGCATA | 0.318
9 | GCAGATCA | -0.161
10 | CTTAGATA | -0.0328
11 | CTAAGTTC | -0.0418
12 | AAAACGAA | 0.283
13 | TTACTGAA | 0.182
14 | AGCAGACC | -0.0454
15 | GCGAGGAC | -0.102
16 | GACGAGGA | -0.00176
17 | ACCATACA | -0.0345
18 | CCTCGTTA | 0.399
19 | GGTTCGGA | -0.168
20 | GAAGTACC | 0.114
21 | CCGGTGCA | -0.153
22 | CCCTTATC | -0.205
23 | CTCTACGA | 0.409
24 | TTGTAAAA | 0.0751
25 | CCGTTCCG | 0.323

Row | Sequence | PBM E-score
26 | AAACGGTG | 0.386
27 | CGACCAGA | 0.0386
28 | CCGGAACG | 0.376
29 | CAGATACG | 0.375
30 | CCTAAACC | 0.0842
31 | CCGCCCAG | -0.0999
32 | CGAACGAG | 0.427
33 | ATCGTAAG | 0.354
34 | CTGTACGA | 0.488
35 | AGTTTACA | -0.0264
36 | AAGATCGT | 0.371
37 | AGTTTCAT | 0.0688
38 | ACGTTAAA | 0.269
39 | AGGTCGTC | 0.0416
40 | CCGAGGTC | 0.0232
41 | CCATCGTC | -0.0745
42 | GGGTCAAC | -0.231
43 | AACGAGGC | 0.444
44 | CCTGGGGC | -0.165
45 | AGTTACGG | 0.0766
46 | AAGTTATT | 0.045
47 | AATACGCT | 0.212
48 | CGTTATAC | 0.367
49 | ACAACGAG | 0.257
50 | AATGGAGA | -0.179

Row | Sequence | PBM E-score
51 | AGCTACGA | 0.34
52 | CGTTCCAA | 0.329
53 | GGATCGAA | 0.211
54 | AGGGTGAC | -0.128
55 | CTACCGTA | 0.301
56 | GTTACGGA | 0.233
57 | CCTTATAA | 0.0883
58 | ACTCGTCA | -0.0246
59 | CGAAACGA | 0.447
60 | ACCCGCTG | -0.245
61 | AATTCGTC | 0.0116
62 | AGGATGGG | 0.00396
63 | GAATCGCA | -0.0934
64 | CCGTACTA | 0.282
65 | GACAGTGA | -0.0168
66 | CTGTAAAG | -0.0138
67 | CTCTCGAA | -0.0265
68 | TACGAGAA | 0.447
69 | CCATTTCA | -0.241
70 | AACGAGCT | 0.438
71 | ACGACGCT | 0.361
72 | CGCATACA | 0.114
73 | GGAGTCCC | -0.172
74 | GTTAGCCA | -0.0759
75 | CAGCTAGG | -0.352

Row | Sequence | PBM E-score
76 | ACCCGTAG | -0.11
77 | AACGAAAT | 0.398
78 | ATAGTATG | 0.0124
79 | TAGTTGGA | -0.109
80 | AGCGAGTA | 0.269
81 | CCTTTACG | 0.418
82 | AACGTCGG | 0.176
83 | AGACGGCA | -0.162
84 | GCTGCAAC | -0.107
85 | CGCATAGC | 0.265
86 | CCGTAAAG | 0.395
87 | AACTTTCC | -0.281
88 | GGAACGTA | 0.282
89 | ACCAGAAC | 0.0633
90 | AGATATGC | -0.186
91 | CTCTATAC | 0.397
92 | GGGAACGA | 0.466
93 | ATAGTACC | -0.084
94 | TTACTCAA | 0.0201
95 | TTATCCAA | 0.0246
96 | ACCGACTA | 0.0499
97 | GGGTCGTA | 0.42
98 | GTACGCAA | 0.247
99 | ACCGATGA | 0.0812
100 | GGTTACTA | -0.0998

Row | Sequence | PBM E-score
101 | ATAGAACG | 0.253
102 | TTCGTAAA | 0.459
103 | ATGTACCG | -0.03
104 | CGTTTACC | 0.449
105 | AGTACAAG | -0.052
106 | CTCGTAAC | 0.425
107 | CGTAGGGA | -0.0318
108 | TCACGACA | -0.138
109 | GAGTGTGA | 0.156
110 | TGTAAACA | -0.0818
111 | GCCTATAC | 0.276
112 | GAGAGTAC | 0.0133
113 | ATGTCTTG | -0.0852
114 | GAAGTGCA | -0.153
115 | ATCGATTG | 0.0896
116 | AGATGAAT | -0.206
117 | ACGATCGG | 0.295
118 | ACCGTAAA | 0.368
119 | ACGTATCA | 0.254
120 | AAGGAAAG | -0.171
121 | CACGAGAG | 0.0635
122 | ACTCGTAC | 0.472
123 | ACAAATCT | 0.0248
124 | CGAAACCA | 0.201
125 | CCTTAGGC | -0.0987

Row | Sequence | PBM E-score
126 | AGCGTTTA | 0.363
127 | AAAAAGTT | -0.0419
128 | CTCGTCGC | 0.0828
129 | GTGTGGCA | -0.371
130 | CATACAAA | 0.114
131 | CACCTAGG | -0.103
132 | CCTAAACA | -0.063
133 | GGACGACA | -0.266
134 | AGCTCGTC | 0.103
135 | ACCGAGGT | 0.169
136 | ACTCGTTA | 0.35
137 | CTCGGTTA | 0.381
138 | ACTTATGG | -0.159
139 | GGTTCGAA | 0.0921
140 | AGCGTATA | 0.444
141 | CACGAATC | 0.0313
142 | GGCGTCTA | -0.152
143 | AGTAAAGC | -0.0204
144 | GTACGGTA | 0.365
145 | ATTTAACC | -0.0686
146 | AAGATACG | 0.349
147 | GCACGAGA | 0.0181
148 | AACTCCAC | 0.00868
149 | AAGCGACT | 0.243
150 | CCGCAGCA | -0.267

Row | Sequence | PBM E-score
151 | CCGACGGA | -0.0042
152 | CCGTACAA | 0.413
153 | CCAAACGC | 0.292
154 | GGCAGGAA | -0.24
155 | AAACGAGA | 0.469
156 | GCAGTGGA | -0.123
157 | TTATACAA | 0.0521
158 | AATACGTG | 0.155
159 | AGCGTTAC | 0.0438
160 | TAAACGGA | 0.454
161 | ATCCTTAC | -0.0381
162 | ACACCAGC | -0.111
163 | ACAAATTC | -0.0428
164 | ACGTTTTA | 0.188
165 | ACGTATAA | 0.437
166 | ACGTTGCG | 0.0848
167 | GGATGGTA | 0.0248
168 | ACGTACCG | 0.272
169 | ATCGTTCG | 0.384
170 | ATCTAATC | -0.0686
171 | TCGTAAAA | 0.481
172 | CCGAGGTA | 0.125
